Reference: PubChem BioAssay AID1159580 (chemical genetic matrix, 2015)
Several values for one entry are separate records, joined by “and”; a condition that tells them apart may be missing. Equal values may be shown once. About 2,000 (36%) of roughly 5,500 compounds were called active. Another 18% or so got no clear call; they are omitted. Rule as the data show it: active = normalized growth mostly below about 0.91 (no sharp cut-off); inconclusive = no clear call, values can overlap the other calls; inactive = mostly above about 0.92. The list shows a part of the results.

Test: chemical genetic growth profiling, strain panel (AID 1159580);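 also: tested at 20 µM; growth read once vehicle control cultures reached saturation at 30 °C; 1 = growth at the plate median or of vehicle wells; lower values mean less growth of the strain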
Conditions: growth OD

Measured: normalized growth

O=C1NCC2(CCN(CCc3ccccc3)CC2)O1
inactive: S. cerevisiae deletion strains, locus YKL009W, strain mrt4, hits give low values 0.986 | S. cerevisiae deletion strains, locus YKL068W, hits give low values 0.995 | S. cerevisiae deletion strains, locus YKL085W, strain MDH1 (second series), hits give low values 0.995 | S. cerevisiae deletion strains, locus YKL085W, strain MDH1, hits give low values 0.995 | S. cerevisiae deletion strains, locus YKL160W, strain elf1, hits give low values 0.97 | S. cerevisiae deletion strains, locus YKL190W, strain CNB1, hits give low values 1 | S. cerevisiae deletion strains, locus YKR001C, strain vps1, hits give low values 0.999 | S. cerevisiae deletion strains, locus YKR026C, strain gcn3, hits give low values 0.939 | S. cerevisiae deletion strains, locus YKR091W, strain srl3, hits give low values 1.01 | S. cerevisiae deletion strains, locus YLL001W, strain dnm1, hits give low values 0.945 | S. cerevisiae deletion strains, locus YLL026W, hits give low values 1 | S. cerevisiae deletion strains, locus YLL041C, strain sdh2, hits give low values 0.999 | S. cerevisiae deletion strains, locus YLR027C, strain aat2, hits give low values 0.995 | S. cerevisiae deletion strains, locus YLR039C, strain RIC1, hits give low values 1 | S. cerevisiae deletion strains, locus YLR058C, strain SHM2, hits give low values 1.01 | S. cerevisiae deletion strains, locus YLR102C, strain apc9, hits give low values 0.999 | S. cerevisiae deletion strains, locus YLR113W, strain HOG1, hits give low values 0.964 | S. cerevisiae deletion strains, locus YLR221C, strain rsa3, hits give low values 1 | S. cerevisiae deletion strains, locus YLR258W, strain gsy2, hits give low values 1 | S. cerevisiae deletion strains, locus YLR262C, strain YPT6 (second series), hits give low values 0.981 | S. cerevisiae deletion strains, locus YLR262C, strain YPT6, hits give low values 0.968 | S. cerevisiae deletion strains, locus YLR268W, strain sec22, hits give low values 1.04 | S. cerevisiae deletion strains, locus YLR320W, strain mms22, hits give low values 1.02 | S. cerevisiae deletion strains, locus YLR330W, strain CHS5, hits give low values 1.01 | S. cerevisiae deletion strains, locus YLR342W, strain FKS1 (second series), hits give low values 1.01 | S. cerevisiae deletion strains, locus YLR342W, strain FKS1, hits give low values 0.994 | S. cerevisiae deletion strains, locus YLR357W, strain rsc2, hits give low values 0.981 | S. cerevisiae deletion strains, locus YLR370C, strain arc18, hits give low values 0.989 | S. cerevisiae deletion strains, locus YLR371W, strain rom2, hits give low values 1.01 | S. cerevisiae deletion strains, locus YLR384C, strain iki3, hits give low values 0.988 | S. cerevisiae deletion strains, locus YLR418C, strain cdc73, hits give low values 0.981 | S. cerevisiae deletion strains, locus YML016C, strain PPZ1, hits give low values 1 | S. cerevisiae deletion strains, locus YML032C, strain rad52, hits give low values 1.02 | S. cerevisiae deletion strains, locus YML120C, strain ndi1, hits give low values 0.984 | S. cerevisiae deletion strains, locus YML124C, strain tub3, hits give low values 0.996 | S. cerevisiae deletion strains, locus YMR058W, strain fet3, hits give low values 0.979 | S. cerevisiae deletion strains, locus YMR078C, strain ctf18, hits give low values 1 | S. cerevisiae deletion strains, locus YMR125W, strain sto1, hits give low values 0.97 | S. cerevisiae deletion strains, locus YMR129W, hits give low values 0.98 | S. cerevisiae deletion strains, locus YMR205C, strain PFK2, hits give low values 1.01 | S. cerevisiae deletion strains, locus YMR223W, strain ubp8, hits give low values 0.978 | S. cerevisiae deletion strains, locus YMR231W, strain pep5, hits give low values 0.994 | S. cerevisiae deletion strains, locus YMR263W, strain SAP30, hits give low values 1.02 and 1 | S. cerevisiae deletion strains, locus YMR307W, strain GAS1, hits give low values 0.884 | S. cerevisiae deletion strains, locus YNL067W, strain RPL9B, hits give low values 1.02 | S. cerevisiae deletion strains, locus YNL071W, strain lat1, hits give low values 1.01 | S. cerevisiae deletion strains, locus YNL128W, strain TEP1, hits give low values 1.02 | S. cerevisiae deletion strains, locus YNL153C, strain GIM3, hits give low values 1.02 and 1.04 | S. cerevisiae deletion strains, locus YNL175C, strain NOP13, hits give low values 1.01 | S. cerevisiae deletion strains, locus YNL183C, strain NPR1, hits give low values 0.904 | S. cerevisiae deletion strains, locus YNL197C, strain WHI3, hits give low values 0.992 | S. cerevisiae deletion strains, locus YNL209W, strain ssb2, hits give low values 0.998 | S. cerevisiae deletion strains, locus YNL224C, strain SQS1, hits give low values 0.995 | S. cerevisiae deletion strains, locus YNL233W, strain BNI4, hits give low values 1.02 | S. cerevisiae deletion strains, locus YNL248C, strain rpa49, hits give low values 1.01 | S. cerevisiae deletion strains, locus YNL250W, strain rad50, hits give low values 1 | S. cerevisiae deletion strains, locus YNL271C, strain bni1, hits give low values 1.01 | S. cerevisiae deletion strains, locus YNL298W, strain CLA4, hits give low values 0.989 | S. cerevisiae deletion strains, locus YNL307C, strain MCK1, hits give low values 1.01 | S. cerevisiae deletion strains, locus YNL322C, strain KRE1 (second series), hits give low values 0.999 | S. cerevisiae deletion strains, locus YNL322C, strain KRE1, hits give low values 1 and 1.01 | S. cerevisiae deletion strains, locus YNR049C, strain mso1, hits give low values 0.987 | S. cerevisiae deletion strains, locus YNR052C, strain pop2, hits give low values 1 | S. cerevisiae deletion strains, locus YOL006C, strain TOP1, hits give low values 1.07 | S. cerevisiae deletion strains, locus YOL012C, strain htz1 0.911 | S. cerevisiae deletion strains, locus YOL147C, strain pex11, hits give low values 0.996 | S. cerevisiae deletion strains, locus YOR001W, strain rrp6, hits give low values 0.985 | S. cerevisiae deletion strains, locus YOR061W, strain CKA2, hits give low values 1.01 | S. cerevisiae deletion strains, locus YOR069W, strain VPS5, hits give low values 0.99 | S. cerevisiae deletion strains, locus YOR070C, strain gyp1, hits give low values 1 | S. cerevisiae deletion strains, locus YOR080W, strain dia2, hits give low values 0.988 | S. cerevisiae deletion strains, locus YOR083W, strain WHI5 (second series), hits give low values 1 | S. cerevisiae deletion strains, locus YOR083W, strain WHI5, hits give low values 0.988 | S. cerevisiae deletion strains, locus YOR106W, strain vam3, hits give low values 0.979 | S. cerevisiae deletion strains, locus YOR136W, strain idh2, hits give low values 0.988 | S. cerevisiae deletion strains, locus YOR144C, strain elg1, hits give low values 1 | S. cerevisiae deletion strains, locus YOR184W, strain ser1, hits give low values 0.993 | S. cerevisiae deletion strains, locus YOR231W, strain MKK1, hits give low values 0.979 | S. cerevisiae deletion strains, locus YOR265W, strain rbl2, hits give low values 0.999 | S. cerevisiae deletion strains, locus YOR270C, strain vph1, hits give low values 0.975 | S. cerevisiae deletion strains, locus YOR290C, strain snf2, hits give low values 1 | S. cerevisiae deletion strains, locus YOR316C, strain cot1, hits give low values 0.999 | S. cerevisiae deletion strains, locus YPL051W, strain arl3, hits give low values 0.995 | S. cerevisiae deletion strains, locus YPL055C, strain LGE1, hits give low values 0.993 and 1 | S. cerevisiae deletion strains, locus YPL078C, strain atp4, hits give low values 0.991 | S. cerevisiae deletion strains, locus YPL106C, strain sse1, hits give low values 1 | S. cerevisiae deletion strains, locus YPL240C, strain hsp82, hits give low values 0.986 | S. cerevisiae deletion strains, locus YPL241C, strain CIN2, hits give low values 1.01 | S. cerevisiae deletion strains, locus YPL256C, strain CLN2, hits give low values 0.986 | S. cerevisiae deletion strains, locus YPR119W, strain clb2, hits give low values 1 | S. cerevisiae deletion strains, locus YPR141C, strain kar3, hits give low values 0.997 | S. cerevisiae deletion strains, locus YPR163C, strain tif3, hits give low values 1.01 | S. cerevisiae deletion strains, locus YPR167C, strain met16, hits give low values 1 | S. cerevisiae deletion strains, strain wtn01, hits give low values 0.997 | S. cerevisiae strains, strain wild type, hits give low values 1.01
